V-ATPase pHluor – alters yeast V-ATPase proton transport; S. cerevisiae, pHLuorin cytosolic pH fluorescence; response, % at 10 µM; 350,000 tested, 0.37% active; in the data active = response mostly above about 7.3%, no sharp cut-off; inactive = mostly below about 5.4%; note: actives read high
NALP1 inh – inhibitors of NALP1 inflammasome in yeast. S. cerevisiae NALP1/ASC/caspase-1 growth, X-gal OD620, 72 h. inhibition, % at 10 µM. 280,000 tested, 0.61% active; in the data active = inhibition mostly above about 24%, no sharp cut-off; inactive = mostly below about 32%
tim23-1 inh – tim23-1 yeast growth inhibition. S. cerevisiae tim23-1 growth, BacTiter-Glo luminescence, 24 h. inhibition, % at 20 µM. 330,000 tested, 1.3% active;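 active = growth inhibition of the mutant yeast at or above 50%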;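 note: temperature-sensitive mutant grown at 25 °C; plate controls were DMSO-treated mutant yeast for no effect and medium wells lacking yeast for full effect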
TIM10 inh – growth inhibitors of TIM10 yeast strain; S. cerevisiae TIM10 strain growth, BacTiter-Glo luminescence, 24 h; inhibition, % at 10 µM; 330,000 tested, 1.4% active; AID 463195;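 active = inhibition of 40% or more at the single tested concentration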;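 note: wild-type TIM10 isogenic control strain grown at permissive 25 °C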
NLRP3 yeast inh – NALP3 inhibition in yeast; Yeast reconstituted NLRP3/ASC/caspase-1, beta-gal luminescence, 24 h; inhibition, % at 10 µM; 330,000 tested, 0.39% active; AID 2825;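 active = inhibition of 50% or more; inactive = inhibition below 50%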;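 note: plate controls were induced DMSO wells for no effect and uninduced yeast grown without galactose for full effect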
tim10-1 inh – growth inhibitors of tim10-1 mutant yeast. S. cerevisiae tim10-1 ts strain growth, BacTiter-Glo, 24 h. 330,000 tested, 2.2% active. AID 463190. inhibition, % at 20 µM;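 active = inhibition of at least 40%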;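 note: mutant grown at 25 °C; 0% = DMSO wells with yeast and 100% = wells holding no yeast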
tim10-1 conf – tim10-1 yeast growth inhibition, confirmed; S. cerevisiae tim10-1 ts strain growth, BacTiter-Glo, 24 h; inhibition, % at 20 µM; 7,400 tested, 56% active; shares compounds with tim10-1 inh;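 active = inhibition of yeast growth at or above a set limit in either of two repeat tests at 20 µM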;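 note: tim10-1 mutant grown at permissive 25 °C to find synthetic lethal compounds; 0% = DMSO yeast wells and 100% = medium wells without yeast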
TIM10 conf – TIM10 yeast growth inhibition, confirmed | shares compounds with TIM10 inh | S. cerevisiae tim10 strain growth, BacTiter-Glo luminescence, 24 h | inhibition, % at 10 µM | 4,600 tested, 63% active;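 active = inhibition of yeast growth at or above a set limit in either of two replicates at 10 µM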;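 note: this counterscreen used the strain with wild-type TIM10; 0% = yeast with DMSO and 100% = medium wells lacking yeast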
tim23-1 confirm – confirmation of tim23-1 mutant yeast growth inhibitors | shares compounds with tim23-1 inh | S. cerevisiae tim23-1 growth, BacTiter-Glo luminescence, 24 h | inhibition, % at 20 µM | 4,400 tested, 83% active | AID 463218;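 active = inhibition above about 39% in either of two replicate wells at 20 µM, limit read from the data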;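 note: temperature-sensitive tim23-1 mutant grown at 25 °C; 0% = DMSO wells with yeast and 100% = medium wells without yeast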
Active calls of the source: *; . = no result shown. In the library only some 4.2% were active in any assay of this set; here they are far more common.

SMILES | V-ATPase pHluor | NALP1 inh | tim23-1 inh | TIM10 inh | NLRP3 yeast inh | tim10-1 inh | tim10-1 conf | TIM10 conf | tim23-1 confirm
Cc1ccc(N2CCN(C(=O)c3cc(-c4ccc(F)cc4)[nH]c3C)CC2C)cc1 (centres undefined) | 0.0 | 11.6 | 73.8* | 31.7 | -14.6 | 52.0* | 50.7* | . | 55.1*
Cc1c(Cl)cccc1NC(=S)NCc1ccccc1Cl | -0.9 | 18.0 | 24.9 | 8.6 | 36.7 | 37.8 | . | . | .
Cc1cccc(/C(N)=N/OC(=O)c2cccc3ccccc23)c1 | -1.8 | 46.5 | 81.6* | 86.7* | 44.5 | 63.7* | 54.5* | 84.8* | 47.2*
CCCCOC(=O)Sc1nc2ccccc2o1 | -0.1 | 9.2 | 74.4* | 64.2* | 21.8 | 48.6* | 48.8* | 42.8* | 44.1*
NC(=O)c1c(NC(=O)c2ccc([N+](=O)[O-])o2)sc2c1CCCC2 | -2.8 | -26.2 | 43.8 | 15.6 | -7.7 | 28.1 | . | . | .
CN(C(=O)c1cccc(NC(=O)Cc2ccc(NC(=O)C3CCN(C(=O)C4CC4)CC3)cc2)c1)C1CCCC1 | -3.3 | . | . | . | . | . | . | . | .
CC(=O)Nc1ccc(S(=O)(=O)Nc2nc(C)nc3sc4c(c23)CCC4)cc1 | -1.6 | . | 11.6 | 2.5 | 5.5 | 8.1 | . | . | .
CC(Cc1cccs1)NC(=O)Nc1ccc(Cl)c(Cl)c1 (centres undefined) | -0.5 | 1.1 | 51.8* | 58.7* | 25.0 | 47.4* | 51.7* | 61.8* | 54.0*
CCCCCNC(=O)c1c[nH]c2ccc(S(=O)(=O)N3CCC4(CC3)OCCO4)cc2c1=O | 4.1 | 34.9 | 3.7 | 2.2 | 3.3 | 5.7 | . | . | .
CCn1ncc([N+](=O)[O-])c1C(=O)Nc1nc2cccc(C)c2s1 | -2.0 | 1.7 | 51.2* | 31.8 | 38.4 | 47.1* | 23.8 | . | 50.3*
Oc1c(C2=NCCNC(C(F)(F)F)=C2)ccc2ccccc12 | -3.7 | 4.9 | 58.6* | 43.6* | 31.6 | 48.4* | 31.2 | 42.8* | 70.9*
COC(=O)c1ccc(C)c(NC(=O)c2ccc(Cn3cc([N+](=O)[O-])cn3)o2)c1 | -0.9 | 16.3 | 8.3 | 11.8 | 12.4 | 16.8 | . | . | .
CC(C)(C)CC(C)(C)NC(=O)CSCC(=O)Nc1ccc2ccccc2c1 | 4.3 | 15.7 | 67.0* | 35.0 | -10.9 | 64.2* | 34.7* | . | 51.9*
Cc1cccc(/C(N)=N/OC(=O)C23CC4CC(CC(C4)C2)C3)c1 | 4.4 | 59.4* | 67.8* | 79.8* | 9.4 | 55.5* | 57.1* | 5.3 | 65.8*
N/C(=N\OC(=O)CCC1CCCCC1)c1cccc([N+](=O)[O-])c1 | -5.5 | 9.5 | 53.8* | 61.6* | 0.0 | 78.9* | 79.3* | 48.5* | 77.2*
CCCC[n+]1c2ccccc2cc2ccccc21 | -3.5 | 32.7 | 65.0* | 73.9* | 41.7 | 71.3* | 70.4* | 69.3* | 64.0*
CCCCn1c(N)c(N(CCOC)C(=O)c2ccc(-c3ccc(C(C)=O)cc3)o2)c(=O)[nH]c1=O | -1.4 | . | -2.8 | 17.6 | -0.9 | 9.2 | . | . | .
O=C(/C=C/c1cccs1)NC(=S)NNC(=O)c1ccccc1O | 1.8 | -8.8 | 64.5* | 42.3* | 48.4 | 44.5* | 24.2 | 41.7* | 66.4*
O=[N+]([O-])c1ccc(Sc2ncccn2)c([N+](=O)[O-])c1 | 1.2 | 2.0 | 53.3* | 36.5 | 12.4 | 42.0* | 50.2* | . | 40.5*
CC(=O)NC(C)c1cc(Cl)c2cccnc2c1O (centres undefined) | -0.7 | . | 53.4* | 21.2 | 32.3 | 40.8* | 20.7 | . | 38.2
CCOC(=O)COn1c(=O)c(C)[n+]([O-])c2ccccc21 | -6.2 | 20.8 | 0.1 | -2.3 | 19.7 | -6.3 | . | . | .
CC(=O)Nc1ccc(S(=O)(=O)N2CCN(c3cc(C)ccc3C)CC2)cc1 | 2.6 | 29.7 | 53.9* | 34.7 | -5.2 | 59.8* | 49.5* | . | 46.9*
COc1ccccc1N1CCN(c2nc(C)nc3c2oc2ccccc23)CC1 | 1.6 | 1.5 | . | . | . | . | . | . | .

Source: PubChem
